Compound activity as filed in PubChem.
C diff growth = blocks growth of Clostridium difficile. Clostridium difficile clinical isolate growth, OD600, 24 h; active compounds read low. growth activity, negative = inhibition, % at 16 µg/mL (by protocol). actives 0.25% (n = 86,000);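 active = mean growth activity at or below -80% and every replicate also at or below -80%; inconclusive = mean at or below -80% but some replicate above -80%; inactive = mean growth activity above -80%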
T cruzi growth-1 = inhibitors of T. cruzi proliferation. T. cruzi beta-gal in NIH3T3, GalScreen luminescence, 90 h. inhibition, % at 8.34 µM. actives 5.9% (n = 77,000). AID 624255;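 active = mean inhibition above about 93%, with at least 55% of replicates each passing it, limit read from the data, passing the limit was not always enough; inconclusive = only one of those two conditions holds; inactive = neither condition holds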
Pf Dd2 growth = P. falciparum Dd2 growth inhibition; SYBR Green, 72 h; active compounds read low; activity change, % at 10 µM; actives 2.3% (n = 94,000); AID 1159554; in the data active = activity change below about -80%; inconclusive = no clear call, values can overlap the other calls
T cruzi growth-2 = Trypanosoma cruzi proliferation inhibition | T. cruzi beta-gal in NIH3T3, GalScreen luminescence, 90 h | actives 72% (n = 5,600) | shares compounds with T cruzi growth-1 | inhibition, % at 8.35 µM | AID 651739;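 active = mean replicate inhibition above about 95% and at least 55% of replicates individually reaching it, limit read from the data; inconclusive = only one of the two criteria is met; inactive = neither criterion is met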
T cruzi growth-3 = inhibitors of T. cruzi proliferation. T. cruzi beta-gal in NIH3T3, GalScreen luminescence, 90 h. inhibition, % at 2.09 µM. shares compounds with T cruzi growth-1. AID 651740. actives 21% (n = 5,600);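 active = mean inhibition above about 95%, with at least 55% of replicates also reaching it, limit read from the data; inconclusive = meets just one of the two conditions; inactive = meets neither condition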
3T3 cytotox = cytotoxicity in mouse NIH/3T3 fibroblasts. shares compounds with T cruzi growth-1. NIH/3T3 viability, CellTiter-Glo ATP luminescence, 90 h. cytotoxicity (signal decrease), % at 8.35 µM. actives 14% (n = 5,600). AID 651742;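 active = mean signal decrease across replicates above about 35% based on untreated-well scatter, with enough replicates individually passing, limit read from the data; inconclusive = no rule stated though some were filed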
3T3 cytotox 2 = cytotoxicity in mouse NIH/3T3 fibroblasts; shares compounds with T cruzi growth-1; NIH/3T3 viability, CellTiter-Glo ATP luminescence, 90 h; actives 56% (n = 5,600); inhibition, % at 24.9 µM;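 active = mean loss of cell viability signal at or above a set limit, and enough replicates individually reaching it; inconclusive = meets only the mean limit or only the replicate share; inactive = meets neither condition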
Each line names hits and unclear results; the compound was inactive in the other large screens (follow-up assays come after a bar, where shown); ! = not confirmed by another sample. The list is not random: actives were taken first. Their share in the collection is about 6.8%.

Cc1ccc(S(=O)(=O)N(C)C[C@H]2Oc3c(NC(=O)Nc4ccccc4)cccc3C(=O)N([C@H](C)CO)C[C@@H]2C)cc1	none
C[C@@H]1CCCCO[C@H](CN(C)S(=O)(=O)c2ccc(Cl)cc2)[C@H](C)CN([C@@H](C)CO)C(=O)c2cc(NC(=O)C3CCCCC3)ccc2O1	T cruzi growth-1 108 | T cruzi growth-2 103 | T cruzi growth-3 inactive | 3T3 cytotox inactive | 3T3 cytotox 2 inactive
OC[C@@H]1Nc2ccc(-c3ccccc3)cc2[C@H]2[C@@H]1CCN2Cc1ccccc1F	none
C[C@H]1CN([C@@H](C)CO)S(=O)(=O)c2ccc(C#CCN(C)C)cc2O[C@H]1CN(C)Cc1ccc2c(c1)OCO2	T cruzi growth-1 104 | T cruzi growth-2 101 | T cruzi growth-3 inactive | 3T3 cytotox inactive | 3T3 cytotox 2 26
C[C@H](CO)N1C[C@H](C)[C@H](CN(C)C(=O)Nc2cccc3ccccc23)OCCCC[C@H](C)Oc2ccc(NS(=O)(=O)c3ccc(Cl)cc3)cc2C1=O	T cruzi growth-1 96 | T cruzi growth-2 101 | T cruzi growth-3 inactive | 3T3 cytotox inactive | 3T3 cytotox 2 inactive
CC(C)CC#Cc1ccc2c(c1)O[C@H](CN(C)C(=O)Nc1ccccc1F)[C@@H](C)CN([C@@H](C)CO)S2(=O)=O	none
CCc1cnc(N2[C@H](CO)[C@@H](c3ccc(C4=CCCCC4)cc3)[C@@H]2C#N)s1	none
CN(C)C(=O)c1cccc(-c2ccc([C@H]3[C@@H](CO)N4CCCCN(C(=O)C5CCCC5)C[C@@H]34)cc2)c1	T cruzi growth-1 102 | T cruzi growth-2 103 | T cruzi growth-3 98 | 3T3 cytotox inactive | 3T3 cytotox 2 inactive
C[C@H](CO)N1C[C@H](C)[C@@H](CN(C)C(=O)CC2CC2)Oc2cc(C#CCC3CCCC3)ccc2S1(=O)=O	T cruzi growth-1 116 | T cruzi growth-2 inconclusive | T cruzi growth-3 102 | 3T3 cytotox inactive | 3T3 cytotox 2 104
CN1C(=O)c2cc(NS(=O)(=O)c3ccccc3Cl)ccc2OC[C@H]2O[C@@H](CC(=O)O)CC[C@@H]21	none
CCN1[C@@H]2c3ccc(-c4ccccc4F)c(=O)n3C[C@H]1[C@H](CO)[C@H]2C(=O)N1CCOCC1	none (no result: Pf Dd2 growth)
C/C=C/c1cnc2c(c1)C(=O)N([C@H](C)CO)C[C@@H](C)[C@@H](CN(C)S(=O)(=O)c1ccccc1)O2	none
C[C@H]1CN([C@@H](C)CO)S(=O)(=O)c2ccc(-c3ccc(F)cc3)cc2O[C@@H]1CN(C)Cc1cccc(F)c1	none
C[C@H]1CCCCO[C@H](CN(C)Cc2ccc(C(F)(F)F)cc2)[C@@H](C)CN([C@@H](C)CO)C(=O)c2cc(NC(=O)NC3CCCCC3)ccc2O1	none
C[C@@H]1CN([C@@H](C)CO)C(=O)c2cc(NC(=O)c3ccncc3)ccc2O[C@H]1CN(C)Cc1ccc2c(c1)OCO2	none
C[C@@H]1CCCCO[C@@H](CN(C)S(=O)(=O)c2ccc(F)cc2)[C@H](C)CN([C@H](C)CO)C(=O)c2cc(NC(=O)C3CCCCC3)ccc2O1	T cruzi growth-1 101 | T cruzi growth-2 107 | T cruzi growth-3 inactive | 3T3 cytotox inactive | 3T3 cytotox 2 inactive
Cc1noc(C)c1S(=O)(=O)N(C)C[C@@H]1OCc2ccccc2-c2c(n(C)c3ccccc23)C(=O)N([C@@H](C)CO)C[C@H]1C	none
C[C@H](CO)N1C[C@H](C)[C@@H](CN(C)Cc2ccc(-c3ccccc3)cc2)Oc2ccc(NC(=O)c3ccncc3)cc2CC1=O	T cruzi growth-1 125 | T cruzi growth-2 112 | T cruzi growth-3 inactive | 3T3 cytotox inactive | 3T3 cytotox 2 106
CCC(=O)Nc1ccc2c(c1)C(=O)N(C)C[C@H](OC)[C@H](C)CN(Cc1ccccc1)[C@@H](C)CO2	none (no result: C diff growth)
C[C@H](CO)N1C[C@H](C)[C@@H](CN(C)Cc2ccncc2)Oc2ccc(NS(=O)(=O)c3cn(C)cn3)cc2C1=O	none (no result: T cruzi growth-1)
Cc1noc(C)c1NC(=O)Nc1ccc2c(c1)C(=O)N([C@H](C)CO)C[C@H](C)[C@H](CN(C)C(=O)Nc1ccc(F)cc1)OCCCC[C@@H](C)O2	none
CN(C)CC(=O)N[C@@H]1CC[C@H](CCNC(=O)C2CC2)O[C@H]1CO	none (no result: T cruzi growth-1)
O=C(Nc1ccc2c(c1)[C@H]1C[C@@H](CC(=O)N3CCOCC3)O[C@H](CO)[C@H]1O2)c1ccc2c(c1)OCO2	none
O=C(C1CCCC1)N1C[C@H]2[C@@H](c3ccccc31)[C@@H](CO)N2C(=O)Nc1cccc(F)c1	none
N#C[C@@H]1[C@H](c2ccc(-c3cccc(F)c3)cc2)[C@@H](CO)N1S(=O)(=O)c1cccc(F)c1	T cruzi growth-1 102 | T cruzi growth-2 105 | T cruzi growth-3 103 | 3T3 cytotox inactive | 3T3 cytotox 2 105
C[C@@H]1CN([C@H](C)CO)C(=O)c2cc(NS(=O)(=O)c3cn(C)cn3)ccc2O[C@@H](C)CCCCO[C@@H]1CN(C)C(=O)C1CCCCC1	none
C[C@H](CO)N1C[C@H](C)[C@H](CN(C)Cc2cccc(C(F)(F)F)c2)Oc2ncc(/C=C/c3ccccc3)cc2C1=O	T cruzi growth-1 116 | T cruzi growth-2 105 | T cruzi growth-3 112 | 3T3 cytotox inactive | 3T3 cytotox 2 80
COc1ccc(CN(C)C[C@@H]2OCCCC[C@@H](C)Oc3ccc(NS(=O)(=O)c4ccc(Cl)cc4)cc3C(=O)N([C@@H](C)CO)C[C@@H]2C)cc1	T cruzi growth-1 inconclusive | T cruzi growth-2 inconclusive | T cruzi growth-3 inactive | 3T3 cytotox inactive | 3T3 cytotox 2 107
C[C@@H]1CCCCO[C@@H](CN(C)S(C)(=O)=O)[C@@H](C)CN([C@H](C)CO)C(=O)c2cc(NC(=O)C3CCCCC3)ccc2O1	none
CC(C)CC#Cc1ccc2c(c1)O[C@@H](CN(C)C(=O)NC(C)C)[C@@H](C)CN([C@H](C)CO)S2(=O)=O	none (no result: C diff growth)
O=C(N[C@@H]1CC[C@@H](CCn2cc(C3(O)CCCC3)nn2)O[C@@H]1CO)C1CCCCC1	none
O=C(Nc1ccc(F)cc1)N1CCCCN2[C@H](C1)[C@H](c1ccc(C3=CCCCC3)cc1)[C@@H]2CO	T cruzi growth-1 112 | T cruzi growth-2 106 | T cruzi growth-3 inactive | 3T3 cytotox inactive | 3T3 cytotox 2 86
C[C@@H]1CN([C@H](C)CO)S(=O)(=O)c2ccc(C#CC3(O)CCCC3)cc2O[C@H]1CN(C)C	none
